Assay outcomes (PubChem)
The list is not random: actives were taken first. Their share in the collection is about 1.8%.
LYPLA1 counter – LYPLA1 (human) inhibition in PME1 counter-screen; O75608; recombinant LYPLA1, FP-Rh probe fluorescence polarization; inhibition, % at 5.9 µM; 320,000 compounds, 0.16% hits; AID 2174;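 active means inhibition above the mean of all tested compounds plus 3 SD, set per campaign, cut at about 14% in these data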;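 further: inhibitors block serine hydrolase probe labeling of LYPLA1 so polarization falls; 0% = enzyme with DMSO and 100% = wells lacking LYPLA1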
GSTO1 inh – blocks human GSTO1 in RBBP9 counter-screen; inhibition, % at 5.96 µM; P78417; 300,000 compounds, 1.1% hits; recombinant GSTO1, activity-based probe fluorescence polarization; AID 1974;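 active means inhibition above the campaign mean inhibition plus 3 SD, cut at about 35% in these data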;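 further: 0% = GSTO1-1 with DMSO and 100% = wells lacking GSTO1-1 enzyme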
Target sequence (P78417 whole entry, looked up): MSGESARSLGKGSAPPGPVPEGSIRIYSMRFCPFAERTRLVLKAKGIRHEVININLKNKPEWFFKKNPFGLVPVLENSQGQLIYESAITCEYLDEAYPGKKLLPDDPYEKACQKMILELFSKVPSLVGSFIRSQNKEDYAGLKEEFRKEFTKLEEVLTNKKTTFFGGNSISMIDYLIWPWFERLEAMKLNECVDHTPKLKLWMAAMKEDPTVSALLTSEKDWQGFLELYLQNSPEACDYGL
PME-1 inh – PME-1 (human) inhibition; Q9Y570; recombinant PME-1, FP-Rh probe fluorescence polarization; inhibition, % at 5.9 µM; 320,000 compounds, 0.53% hits; AID 2130;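 active means inhibition above the campaign mean of all compounds plus 3 SD, cut at about 26% in these data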;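 further: competitive labeling of PME-1 active site by serine hydrolase directed probe; 0% = PME-1 with DMSO and 100% = wells lacking PME-1 enzyme; inhibitors block probe labeling so polarization falls and inhibition rises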
Target sequence (Q9Y570 whole entry, looked up): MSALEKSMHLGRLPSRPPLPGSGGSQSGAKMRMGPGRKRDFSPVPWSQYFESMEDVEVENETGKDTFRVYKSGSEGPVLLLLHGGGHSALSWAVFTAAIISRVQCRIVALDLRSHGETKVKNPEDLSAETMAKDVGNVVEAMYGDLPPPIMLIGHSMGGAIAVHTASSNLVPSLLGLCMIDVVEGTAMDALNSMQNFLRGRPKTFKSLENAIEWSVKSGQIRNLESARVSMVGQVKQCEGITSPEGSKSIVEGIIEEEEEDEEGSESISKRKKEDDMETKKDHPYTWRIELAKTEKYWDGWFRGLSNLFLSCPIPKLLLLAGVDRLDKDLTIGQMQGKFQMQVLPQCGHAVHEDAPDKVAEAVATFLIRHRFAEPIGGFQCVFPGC
PAD4 FP inh – inhibitors of human PAD4; Q9UM07; recombinant PAD4, RCA probe fluorescence polarization; inhibition, % at 6.36 µM; 330,000 compounds, 0.41% hits; AID 485272;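 active means percent inhibition above a cutoff equal to the mean of all tested compounds plus 3 SD, cut at about 15% in these data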;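 further: 0% = PAD4 with RCA probe and DMSO and 100% = probe without PAD4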
LYPLA2 inh – counter-screen for PME1 inhibitors: inhibitors of human LYPLA2. recombinant LYPLA2, FP-Rh probe fluorescence polarization. inhibition, % at 5.9 µM. 320,000 compounds, 0.38% hits. AID 2177;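 active means inhibition above the screen-wide mean plus 3 SD, limit set per campaign, cut at about 26% in these data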;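 further: 0% = LYPLA2 with DMSO and 100% = wells lacking LYPLA2 enzyme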
Fam108B inh – counter-screen for RBBP9 inhibitors: inhibitors of mouse Fam108B; recombinant Fam108B, FP-Rh probe fluorescence polarization; inhibition, % at 9.51 µM; 300,000 compounds, 0.33% hits; AID 1947;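 active means inhibition above the screen mean inhibition plus 3 SD, computed separately per campaign, cut at about 18% in these data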;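 further: inhibitors lower polarization as less probe binds the enzyme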
GSTO1 inh conf – confirmation of human GSTO1 inhibitors. shares compounds with GSTO1 inh. recombinant GSTO1, probe fluorescence polarization. inhibition, % at 5.96 µM. 2,400 compounds, 54% hits;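 active means inhibition above the primary screen's cutoff, its mean inhibition plus 3 SD, cut at about 35% in these data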;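 further: loss of polarization as inhibitors block binding of rhodamine sulfonate ester activity probe; 0% = GSTO1 with DMSO and 100% = wells lacking GSTO1 enzyme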
GSTO1 ABPP inh – inhibitors of recombinant human GSTO1; shares compounds with GSTO1 inh; gel ABPP SE-Rh probe fluorescence; inhibition, % at 1 µM; 130 compounds, 30% hits;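 active means inhibition of the enzyme GSTO1 above about 75%, limit read from the data; inactive means inhibition below that limit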
Numbers without * were called inactive.

How did c1ccc(-c2ccc(C3=Nn4c(Cn5nnc6ccccc65)nnc4SC3)cc2)cc1 do in these assays?
LYPLA1 counter: 1.6; GSTO1 inh: 56.3*; PME-1 inh: -15.3; PAD4 FP inh: -7.3; LYPLA2 inh: -9.2; Fam108B inh: -12.2; GSTO1 inh conf: -9.1

What do the screens show for `CC(C)=NOc1cc(NC(=O)CCl)cc([N+](=O)[O-])c1`?
LYPLA1 counter: -0.8; GSTO1 inh: 80.0*; PME-1 inh: 12.4; PAD4 FP inh: 1.4; LYPLA2 inh: 3.7; Fam108B inh: 3.3; GSTO1 inh conf: 99.5*

Results for C#CCSc1n[nH]c(=O)n1-c1cccc(C(F)(F)F)c1 ?
LYPLA1 counter: -0.4; GSTO1 inh: 3.7; PME-1 inh: 1.9; PAD4 FP inh: 3.9; LYPLA2 inh: -8.9; Fam108B inh: 3.3

How did COc1ccccc1/C=C(\C#N)C(=O)c1cccn1C do in these assays?
LYPLA1 counter: -2.1; GSTO1 inh: 1.1; PME-1 inh: -7.2; PAD4 FP inh: 0.8; LYPLA2 inh: 5.0; Fam108B inh: 1.2

Results for COc1cccc(CNC(=O)CCS(=O)(=O)c2ccc3c(c2)NC(=O)CS3)c1 ?
LYPLA1 counter: -1.0; GSTO1 inh: 1.5; PME-1 inh: -0.4; PAD4 FP inh: -1.6; LYPLA2 inh: 9.3; Fam108B inh: -1.1

How did O=C1CCC(C(=O)O)(c2ccccc2)C1 (centres undefined) do in these assays?
LYPLA1 counter: 0.9; GSTO1 inh: -2.5; PME-1 inh: 1.7; PAD4 FP inh: 0.2; LYPLA2 inh: 6.5; Fam108B inh: 8.3

What do the screens show for `O=C(O)/C=C\C(=O)Nc1ccc(N2CCN(c3ccc(Cl)cc3)CC2)cc1`?
LYPLA1 counter: 5.8; GSTO1 inh: 59.2*; PME-1 inh: 5.4; PAD4 FP inh: 2.2; LYPLA2 inh: 5.7; Fam108B inh: 1.8; GSTO1 inh conf: 8.3

What do the screens show for `COC(C(=O)Nc1ccnn1C1CCN(Cc2ccc(Cl)s2)CC1)c1ccccc1` (centres undefined)?
LYPLA1 counter: 2.2; GSTO1 inh: -5.7; PME-1 inh: -4.8; PAD4 FP inh: 1.0; LYPLA2 inh: 4.4; Fam108B inh: -1.3

What do the screens show for `Cc1ccc(NC(=O)CN(C)C(=O)COC(=O)CCS(=O)(=O)c2ccc(C)cc2)cc1`?
LYPLA1 counter: -1.9; GSTO1 inh: 5.2; PME-1 inh: -3.2; PAD4 FP inh: -3.7; LYPLA2 inh: 1.2; Fam108B inh: 0.5

Results for O=C(COC(=O)CNS(=O)(=O)c1ccccc1)Nc1ncc(Cl)cc1Cl ?
LYPLA1 counter: -0.1; PME-1 inh: -0.4; PAD4 FP inh: -4.9; LYPLA2 inh: 1.3

How did Oc1ccc(/C=N/N(c2ccccc2)c2ccccc2)c(O)c1O do in these assays?
LYPLA1 counter: -9.4; GSTO1 inh: 50.8*; PME-1 inh: 2.5; PAD4 FP inh: -7.0; LYPLA2 inh: -2.6; Fam108B inh: 4.5; GSTO1 inh conf: 5.1

How did COc1ccc(OC)c2c1C(=O)C(Cl)=C(Cl)C2=O do in these assays?
LYPLA1 counter: 2.6; GSTO1 inh: 57.5*; PME-1 inh: 2.5; PAD4 FP inh: -7.4; LYPLA2 inh: 6.5; Fam108B inh: -1.3; GSTO1 inh conf: 7.8

How did CN[C@@H](C)C(=O)NC[C@H]1O[C@@H](n2cnc3c(N)ncnc32)[C@H](O)[C@@H]1O do in these assays?
PAD4 FP inh: 2.5

Results for CCN(CC)CCCn1c(=S)[nH]c2cc(OC)c(OC)cc2c1=O ?
LYPLA1 counter: 5.2; GSTO1 inh: 4.9; PME-1 inh: 0.2; PAD4 FP inh: 2.3; LYPLA2 inh: -2.1; Fam108B inh: 0.0

What do the screens show for `Cn1c(SCC(=O)Nc2ccc(Cl)cc2F)nnc1-c1ccco1`?
LYPLA1 counter: -1.7; GSTO1 inh: 0.1; PME-1 inh: -9.2; PAD4 FP inh: -2.7; LYPLA2 inh: -2.3; Fam108B inh: 5.8

What do the screens show for `O=C(CS(=O)(=O)Cc1ccccc1)N1CCN(c2cccc(C(F)(F)F)c2)CC1`?
LYPLA1 counter: 2.4; GSTO1 inh: -3.4; PME-1 inh: 8.3; PAD4 FP inh: 1.0; LYPLA2 inh: 7.5; Fam108B inh: 0.6

How did CC(=O)c1ccc(NC2=C(N3CCOCC3)C(=O)c3ccccc3C2=O)cc1 do in these assays?
LYPLA1 counter: -2.1; GSTO1 inh: 39.3*; PME-1 inh: 7.9; PAD4 FP inh: -17.6; LYPLA2 inh: 0.7; Fam108B inh: 1.6; GSTO1 inh conf: 8.0

Results for CC(C)OP(=O)(OC(C)C)C1(NS(=O)(=O)c2ccc(Cl)cc2)C=C(Cl)C(=O)C(Cl)=C1 ?
LYPLA1 counter: -0.4; GSTO1 inh: 62.0*; PME-1 inh: 12.3; PAD4 FP inh: -0.1; LYPLA2 inh: 9.9; Fam108B inh: 1.8; GSTO1 inh conf: 43.6*

How did Cc1ccc(N(CCC#N)C(=O)CCl)cc1C do in these assays?
LYPLA1 counter: -0.2; GSTO1 inh: 93.4*; PME-1 inh: 8.7; PAD4 FP inh: 9.3; LYPLA2 inh: 9.2; Fam108B inh: -2.8; GSTO1 inh conf: 90.1*; GSTO1 ABPP inh: 18.0

What do the screens show for `Cc1cc(=O)n(-c2ccc(C(=O)O)cc2)[nH]1`?
LYPLA1 counter: -4.9; GSTO1 inh: 63.1*; PME-1 inh: -2.9; PAD4 FP inh: 2.3; LYPLA2 inh: -5.4; Fam108B inh: 4.7; GSTO1 inh conf: -0.7

How did CCN1/C(=C/C=C/c2sc3ccccc3[n+]2CC)Sc2ccccc21 do in these assays?
LYPLA1 counter: -138.9; GSTO1 inh: -167.7; PME-1 inh: -296.5; PAD4 FP inh: -112.0; LYPLA2 inh: -290.9; Fam108B inh: -310.2

How did Oc1ccc(NCc2ccccc2OCc2ccccc2F)cc1 do in these assays?
LYPLA1 counter: -2.4; GSTO1 inh: 73.7*; PME-1 inh: 25.5; PAD4 FP inh: 2.9; LYPLA2 inh: 18.8; Fam108B inh: 10.2; GSTO1 inh conf: 9.5

How did CCN(CC)C(=O)C(=O)Nc1ccc(OCc2ccccc2)cc1 do in these assays?
LYPLA1 counter: 4.3; GSTO1 inh: 5.1; PME-1 inh: 0.6; PAD4 FP inh: -3.4; LYPLA2 inh: 8.8; Fam108B inh: -1.2

Results for O=C(OCc1ccc(F)cc1)c1cc(S(=O)(=O)N2CCCCC2)ccc1N1CCOCC1 ?
LYPLA1 counter: 2.3; GSTO1 inh: 0.9; PME-1 inh: 3.2; PAD4 FP inh: -3.6; LYPLA2 inh: 6.3; Fam108B inh: 1.1
